This is a sample that favours compounds with a hit; in the whole collection about 3.7% have one here.
ELG1 DNA repair: blocks ELG1-dependent DNA repair in HEK293T cells; Potency, µM (highest dose often 46.1 µM), for inactives: top-dose activity change, negative = inhibition, hits mostly inhibitors; actives 2.3% (n = 330,000); HEK293T ELG1-luciferase reporter, luminescence, 16 h; DNA damage induced by 5-fluorouridine; also: % is scaled to controls: 0 for no effect and ±100 for the full control effect; nearly all actives have a fitted effect of over 55% in size
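Step one: seed 2,000 cells per well. Step two: pin-transfer compound or DMSO alongside 5-fluorouridine. Step three: incubate 16 hr, 37 °C, 5% CO2. Step four: add ONE-Glo, wait 30 min, read luminescence.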
Nrf2 inh: inhibitors of Nrf2 signaling; A549 ARE-Fluc reporter, luciferase luminescence, 18-24 h; Potency, µM (doses to about 46 µM), inactives show at the highest dose activity change, negative = inhibition, usual class: inhibitors; actives 2.1% (n = 360,000); also: % is scaled to controls: 0 for no effect and ±100 for the full control effect; nearly all actives have a fitted effect of over 60% in size
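In this cell-based qHTS, ARE-driven firefly luciferase in A549 cells reports Nrf2 activity; the luminescent signal after BugLite lysis is the measured value, with a prior CellTiter-Fluor read for cell health.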
A549 viability: kills or reduces viability of A549 cells in Nrf2 counter-screen | A549 ARE-Fluc cells, CellTiter-Fluor viability, 18-24 h | actives 0.16% (n = 390,000) | Potency, µM (series often up to 46 µM), without a hit: at the highest dose activity change, negative = cytotoxicity, most hits filed as inhibitors; also: % is scaled to controls: 0 for no effect and ±100 for the full control effect
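A549 ARE_Fluc cells in 5% FBS OPTI-MEM were exposed to compounds in concentration-response for 18-24 h at 37 deg C. Viability was read by CellTiter-Fluor fluorescence (Ex 405/Em 525) after 30 min, before the luciferase read.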
Nrf2 ARE act: activates Nrf2 signaling | AREc32 ARE-luciferase reporter (MCF7-derived line), luminescence, 24 h | Potency, µM (titrated, usually from 46.1 µM), inactives show at the highest dose activation, hits mostly activators | actives 0.31% (n = 410,000); also: % of control where 0% means no effect; nearly all actives have a fitted effect of over 65% in size
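Luminescent ARE reporter assay in AREc32_Fluc cells: overnight plating at 37 deg C, 24 hr compound incubation, Steady-Glo added, 30 min RT before reading.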
* = called active by the depositor; ? = inconclusive; . = not tested or not shown. Calls follow the shape of the dose curve; as a rule, active = well fitted curve in the direction sought with a large enough effect; inconclusive = small, poorly fitted or top-dose-only effect, or another doubt; inactive = no such curve, though single readings can be large; an effect the other way counts as inactive or inconclusive. Potency is read from the fitted curve at half-maximal effect.

SMILES	ELG1 DNA repair	Nrf2 inh	A549 viability	Nrf2 ARE act
COc1ccc(-n2ccnc2SCC(=O)Nc2cccc(OC)c2)cc1	.	.	7%	1%
COc1ccc(NC(=O)C(OC(=O)CNC(=O)c2ccccc2)c2ccccc2)cc1Cl (stereo not given)	.	-3%	-4%	.
NNC(=O)CN1CCN(c2ncc(C(F)(F)F)cc2Cl)CC1	-13%	-29%	-1%	0%
CC(C)(C)c1ccc(SC2=C[C@@]3(O)CC[C@@H](O)[C@@](Sc4ccc(C(C)(C)C)cc4)(C2=O)[C@H]3O)cc1	.	.	.	-3%
Nc1c(C(=O)N/N=C/c2ccc(Cl)cc2)cnn1-c1ccccc1	1%	6%	1%	4%
O=c1[nH]c2cc3c(cc2cc1CN(Cc1nnnn1CC1CCCO1)C1CCCC1)OCO3 (stereo not given)	15µM*	-7%	-11%	4%
O=S(=O)(c1ccc2c(c1)OCCO2)N1CCN(S(=O)(=O)c2c(F)ccc(O)c2F)CC1	.	-12%	7%	.
CC1(C)CC(=O)c2c(O)cc(OCC(=O)Nc3ccc(S(N)(=O)=O)cc3)cc2O1	?	?	14%	3%
O=C(CN1CCN(c2ncc(C(F)(F)F)cc2Cl)CC1)NCCNc1ncc(C(F)(F)F)cc1Cl	?	15µM*	?	0%
COc1ccccc1NC(=O)c1cnc(SCC(=O)NCCc2ccccc2)n(C)c1=O	?	7%	-4%	4.5µM*
COc1cc(Cl)c(C)cc1NC(=O)c1ccccc1NC(=O)CN1CCOCC1	16µM*	6%	-1%	-1%
O=C(c1cc(COc2cccc(C(F)(F)F)c2)on1)N1CCC(c2ccncc2)CC1	0%	13µM*	-12%	2%
c1ccc(Cn2c(-c3ccco3)nc3nc4ccccc4nc32)cc1	?	?	3%	5%
OCCN(Cc1ccccn1)Cc1ccccn1	.	.	.	-1%
Cc1ccccc1-c1cc(C(=O)Nc2sc(C(=O)OC(C)C)c(C)c2C#N)c2ccccc2n1	23µM*	2.6µM*	7.3µM*	2%

Compound activity as filed in PubChem.
